Pf growth 48h – inhibits P. falciparum growth in the first generation, 48 h; AID 504832; hit rate 5.9% among 310,000; Potency, µM (doses to about 28.7 µM), without a hit: at the top dose activity change, negative = inhibition, actives largely listed as inhibitors; P. falciparum luciferase growth in erythrocytes, 48 h; further: potency means the concentration at half of the fitted maximal effect; on the % scale 0 is the no-effect control and ±100 the full control effect
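Luminescence readout; reporter = integrated firefly luciferase in P. falciparum. RBC culture at 2% hematocrit, 0.1% parasitemia final, 37 C/5% CO2; decreased signal taken as growth inhibition.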
Shiga inhibitor – inhibitors of Shiga toxin in Vero cells | Vero cells, Shiga toxin protein synthesis inhibition reporter | AID 2315 | inhibition, % at 38.7 µM | hit rate 9.2% among 290,000; in the data active means inhibition mostly above about 28%, no sharp cut-off; inactive means mostly below about 43%; further: 0% is about no effect
LASV entry inh – blocks Lassa virus binding to or entry into cells; Lassa virus pseudotype entry inhibition, cell reporter; Potency, µM (titrated, usually from 37.9 µM), without a hit: at the top dose activity change, negative = inhibition, usual class: inhibitors; hit rate 1.2% among 300,000; AID 540256; calls by dose curve; tested in HEK293 cells; further: potency means the concentration at half of the fitted maximal effect; on the % scale 0 is the no-effect control and ±100 the full control effect; nearly all actives have a fitted effect of over 50% in size
Marburg entry inh – inhibitors of Marburg virus binding or cell entry; hit rate 1.8% among 300,000; Marburg virus pseudotyped entry inhibition, cell reporter; Potency, µM (top dose mostly 37.8 µM), without a hit: at the top dose activity change, negative = inhibition, hits mostly inhibitors; calls by dose curve; tested in HEK293 cells; further: potency means the concentration at half of the fitted maximal effect; on the % scale 0 is the no-effect control and ±100 the full control effect
Pf growth 96h – P. falciparum growth inhibition at 96 hours; P. falciparum luciferase reporter growth, 96 h; Potency, µM (series often up to 28.7 µM), without a hit: at the highest dose activity change, negative = inhibition, usual class: inhibitors; hit rate 6.9% among 320,000; AID 504834; further: potency means the concentration at half of the fitted maximal effect; on the % scale 0 is the no-effect control and ±100 the full control effect
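Plates of compound plus infected erythrocytes (2% hematocrit, 0.05% parasitemia final) incubate 96 hours, 37 C, 5% CO2. Detection reagent added; reduced luminescence from the parasites' luciferase reporter flags inhibition.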
CHX counter – affects cycloheximide protein synthesis inhibition readout, counter-screen. cell reporter, cycloheximide protein synthesis inhibition counterscreen. hit rate 12% among 300,000. max response, %; in the data active means max response mostly above about 13%, no sharp cut-off; inactive means mostly below about 14%; further: read at 38.3 µM for the half of the compounds with a filed dose; 0% is about no effect
Active calls of the source: *; i = inactive; ? = inconclusive; . = no result given; [ ] = another dose, or the depositor's remark. The list is not random: actives were taken first. Their share in the collection is about 19%. Unless noted, the call rests on the fitted dose curve; in most records, active means well fitted inhibition curve with a large enough effect; inconclusive means small, poorly fitted or top-dose-only effect, or another doubt; inactive means no such curve, though single readings can be large or run the other way.

SMILES | Pf growth 48h | Shiga inhibitor | LASV entry inh | Marburg entry inh | Pf growth 96h | CHX counter
CNC(=S)N/N=C/c1ccc(N(C)C)cc1 | 40% | 77* | 1% | -26% | -87% | 54*
CC(C)CCNC(=O)c1ccc2c(c1)N(Cc1cccc(Cl)c1)C(=O)c1ccccc1S2 | . | . | -10%[46.1 µM] | . | . | .
CC1CN(C(=O)/C=C/c2ccc([N+](=O)[O-])s2)CC(C)O1 (stereo unspecified) | ? | -14 | ? | 11µM* | ? | 15
CCSc1nnc(NC(NC(=O)c2ccco2)(C(F)(F)F)C(F)(F)F)s1 | -8% | -14 | 5% | 8% | -6% | -8
O=C(CSc1ccccc1C(=O)O)c1ccc(Cl)cc1 | 64% | 65* | 0%[46.1 µM] | 16%[46.1 µM] | 34% | 30*
Cc1sc2ncn(CC(=O)NCCCOC(C)C)c(=O)c2c1S(=O)(=O)N1CCN(c2ncccn2)CC1 | -15% | -3 | -10%[46.1 µM] | -2%[46.1 µM] | 7% | -2
COc1ccc(NC(=S)N2CCCN(Cc3cc(C)ccc3C)C2)cc1 | 10µM* | -7 | -23%[46.1 µM] | ? | ? | -7
COC(=O)C1=C(c2ccc(F)cc2OCc2ccccc2)C[C@@H]2CC[C@H]1N2C(=O)NCc1ccccc1Br | 4.1µM* | . | . | . | 1.3µM* | .
O=C(c1ccco1)N1CCN(C(=O)C2CC2)CC1 | 2% | -1 | -4% | 14% | -16% | -1
O=C(c1cccc(F)c1F)N1CCCc2ccccc21 | ? | . | 1% | 12% | 118% | 6
O=C1/C(=C\c2ccc(O)c(O)c2)SC(=S)N1Cc1ccccc1 | 13µM* | 14 | ? | ? | 33% | 11
Cc1ccccc1[N+](=O)[O-] | 30% | . | . | . | ? | .
O=C(NCC1CCCO1)C(c1ccc(F)cc1)N(Cc1ccc(F)cc1)C(=O)Cn1nnc(-c2cccs2)n1 (stereo unspecified) | ? | 4 | 0% | 14% | ? | -4
Cn1cc(/C=C/c2cc[n+](C)cc2)c2cc(F)ccc21 | 0.26µM* | -11 | ? | ? | 0.13µM* | 18
O=c1oc2ccccc2nc1/C=C(O)/C=C\c1ccccc1 | 3% | 47* | -28% | 27% | -29% | 36*
CN(C)c1ccc(C(CNC(=O)c2ccccc2F)N2CCc3ccccc32)cc1 (stereo unspecified) | . | . | -1%[46.1 µM] | . | . | .
CCC(=O)Nc1ccc(Cl)c(-c2nc3ccccc3[nH]2)c1 | . | . | 6%[46.1 µM] | -2%[46.1 µM] | . | .
CCOC(=O)C1CCN(Cc2oc(CO)cc(=O)c2O)CC1 | . | 33* | ? | 12% | ? | 15
Cc1ccc(C)c(NC(=O)C2CCCN(c3ncnc4onc(C)c34)C2)c1 (stereo unspecified) | . | . | 20%[46.1 µM] | . | . | .
O=C1C=C2C=CC3C[C@@]2(O1)C1CCCCN31 (stereo partly specified) | 12µM* | . | . | . | 2.7µM* | .
COC(=O)C1=C(c2cccc(C#N)c2)C[C@@H]2CC[C@H]1N2C(=O)NCCOc1ccccc1 | ? | . | . | . | -1% | .
COc1ccc(S(=O)(=O)Nc2cccc(S(=O)(=O)N3CCCCCC3)c2)cc1 | 2% | -10 | -11% | 4% | ? | -3
CCc1cccc2c(C(=O)CSc3nnc(-c4ccncc4)n3C)c[nH]c12 | ? | -2 | 0% | ? | 10µM* | -3
COc1cccc(N/C=C/C(=O)c2ccc(Cl)cc2)c1 | 285% | 92* | ? | ? | -2% | 63*
Cc1ccccc1NS(=O)(=O)c1ccc2[nH]cc(C(=O)NCCCN3CCOCC3)c(=O)c2c1 | 4.1µM* | -12 | 1% | 0% | -9% | 1
SMILES | Pf growth 48h | Shiga inhibitor | LASV entry inh | Marburg entry inh | Pf growth 96h | CHX counter
CCCCC1(c2ccc(F)cc2)NC(=O)N(CC(=O)N2CCN(C(=O)c3ccco3)CC2)C1=O (stereo unspecified) | -14% | -12 | 2% | -1% | 6.6µM* | 4
CCN(CC(=O)Nc1c(Cl)cccc1Cl)C(=O)C1CCN(c2ncnc3sc(C)c(C)c23)CC1 | ? | . | -16% | -5% | -24% | .
COc1ccc(NC2=NCC(Cc3ccc(Br)cc3)S2)cc1 (stereo unspecified) | ? | 12 | ? | ? | ? | 3
COc1ccc(CC(=O)Nc2ccccc2C(=O)NCCc2ccccc2)cc1 | ? | 48* | . | . | 12µM* | 30*
Cc1ccc(N/N=C(\Cc2nc3ccccc3[nH]2)c2ccccc2)cc1 | 9.3µM* | 48* | ? | ? | ? | 35*
CCc1ccc(C2(C)SC(NC(C)=O)=NN2C(C)=O)cc1 (stereo unspecified) | ? | -19 | 0% | 4% | ? | -2
O=C(NCCN1CCC(Cc2ccccc2)CC1)C1CCCN(S(=O)(=O)c2cnc[nH]2)C1 (stereo unspecified) | . | -4 | . | -1% | -22% | -10
CCOc1ccccc1NC(=O)c1ccc(S(=O)(=O)N2CCCCC2)cc1 | ? | -7 | ? | -18%[46.1 µM] | 1% | 3
Cc1[nH]c2ccccc2c1C(=O)CSc1nc2cc(S(=O)(=O)N3CCCCC3)ccc2o1 | ? | 1 | ? | 7.3µM* | -6% | -3
CC(=O)Nc1ccccc1C(=O)C(=O)Nc1ccc(F)c(Cl)c1 | 3% | 45 | . | . | ? | 20*
CCOc1cccc(C(=O)Nc2cc(-c3ccc(C)cc3)no2)c1 | . | . | 21%[46.1 µM] | 6%[46.1 µM] | . | .
CCCOc1ccc(NC2=CC(=O)CC(C)(C)C2)cc1 | 0% | 48 | ? | 25% | . | 17*
Cc1[nH]c2ccccc2c1C(=O)/C=C/c1ccccc1Cl | 101% | 81* | ? | ? | ? | 40*
Oc1ccc(C(=C(Cl)Cl)c2ccc(O)cc2)cc1 | 2.9µM* | -7 | . | . | 2.3µM* | -1
CN1CCN(CC(=O)N/N=C/c2ccc(F)c(F)c2)CC1 | 18% | 13 | 6% | ? | ? | -5
COC(=O)C1=C(c2ccc(F)cc2OCc2ccccc2)C[C@@H]2CC[C@H]1N2C(=O)NCc1ccccc1C(F)(F)F | 5.2µM* | . | . | . | ? | .
COC(=O)CCSc1nc(N2CCOCC2)c2c(c1C#N)CC(C)(C)OC2 | ? | -4 | ? | ? | ? | -4
CN1CCN(CCOc2ccc(Cl)c(Cl)c2)CC1 | 38% | 28 | 12% | 13% | 11% | 10
CC(=O)c1ccc2c(c1)C1C(Cl)C(Sc3ccccc3[N+](=O)[O-])CC1C(c1ccccc1[N+](=O)[O-])N2 (stereo unspecified) | 2.3µM* | 8 | ? | ? | ? | 4
Cc1ccccc1/C(N)=N/OC(=O)/C=C/c1ccccc1 | -14% | 159* | 12% | 8% | . | 44*
Cc1ccc(S(=O)(=O)Nc2ccc3c(c2)nc(CCN2CCN(c4ccccn4)CC2)n3C)cc1 | ? | 1 | . | . | ? | -4
Cc1oc(-c2cccc(Cl)c2)nc1CN1CCC(C(=O)NCCc2ccc(Cl)cc2)CC1 | . | . | 17%[46.1 µM] | 2%[46.1 µM] | . | .
CC(C)c1ccc(NC2=CC(=O)CC(C)(C)C2)cc1 | -25% | 29 | ? | 6%[46.1 µM] | 4.7µM* | 19
COc1ccc(-c2noc(CCCc3ccccc3)n2)cc1OC | 14% | 21 | -6% | -2% | 13% | 12*
COCC(C)NCc1ccc(OC)c(Br)c1 (stereo unspecified) | -29% | -17 | 24%[46.1 µM] | -20%[46.1 µM] | 12µM* | -5
